This is an account of results in PubChem BioAssay (Tox21).

Results filed as inconclusive are left out. Where a call stands in place of a potency, no number is given. Activity calls are given as the source filed them. The call rests on the fitted dose curve; in most records, active means well fitted cell-killing curve with a large enough effect in the repeat runs; inconclusive means weak or mixed curves, or effect the other way; inactive means flat fitted curve, though single readings scatter.
Potency means the concentration at half of the fitted maximal effect.

The experiment is described as follows: qHTS assay to identify small molecule agonists of the constitutive androstane receptor (CAR) signaling pathway - cell viability counter screen (AID 1224836). Further: nearly all actives have a fitted effect of over 45% in size. The following applies: HepG2-CYP2B6-hCAR viability, CellTiter-Fluor, 23 h, PK11195 added to every well; series mostly up to 92.4 µM; viability change, negative = cytotoxic: at the top concentration. An excerpt: U.S. Tox21 Program National Center for Advancing Translational Sciences [NCATS] NIH Chemical Genomics Center [NCGC] U.S. Environmental Protection Agency [EPA] National Institutes of Environmental Health Sciences [NIEHS] National Toxicology Program [NTP] U.S. Food and Drug Administration [FDA] Tox21 Assay Overview: The constitutive androstane receptor (CAR) is a nuclear receptor which regulates multiple drug metabolizing enzymes (DMEs) and transporters. Activating CAR will generally increase the transcription and subsequent translation of CYP2B6 and CYP3A4. These two DMEs represent about 50% of the drug metabolizing potential in the body. […] Recently, there have also been studies performed indicating CARs role in energy metabolism and cancer therapy. Therefore, inducing CARs activity could have a potential effect on diabetes and cancer. Identifying environmental toxins and compounds which modulate CAR, through the use of the Tox21 10K compound collection, will be an important step in determining the toxicity and potential therapeutic effects these factors will have on the human body. To differentiate true CAR agonists from cytotoxic substances, the assay is multiplexed with a cell viability assay.
Tox21 Assay Protocol Summary: A double-stable (hCAR and CYP2B6-2.2kb) transfected cell line, derived from human hepatoma (HepG2) cells, was utilized for the duration of the quantitative high-throughput screens. The HepG2-CYP2B6-hCAR cells were dispensed at 2500 cells/4 uL/well in 1536-well white solid bottom plates using a Multidrop Combi. After the assay plates were incubated at 37 C/5% CO2 for 4 hrs, 23 nL of compounds at 15 concentrations (from 5-48 columns) or positive control (from 1 to 4 columns) were transferred to the assay plates using a Pintool station. One uL of PK11195 (final concentration = 0.75 uM) was added, using a Flying Reagent Dispenser, inside each well. After a 23 hr incubation period at 37 C/5% CO2, 1 uL of CellTiter-Fluor reagent was added into each well of the assay plates using a Flying Reagent Dispenser. The fluorescence intensity in the plates was then measured using a ViewLux plate reader.
(In qHTS, concentration-response curves come from the screen itself.)
With `O=C(O)COCCN1CCN(C(c2ccccc2)c2ccc(Cl)cc2)CC1` (stereo not given), the Potency entry was “inactive”. Same read-out and setting: as for `Cc1ccc(S(=O)(=O)NCl)cc1`, the entry is “inactive”; as for `Cc1ccc(C)c(O)c1`, “inactive”.

For `NCCOCCO`, the Potency result is “inactive”.

As to `C=CCOC(=O)C(=C)C`, the Potency result was “inactive”.

Take `Nc1ccc(N)c(Cl)c1`: the Potency entry was “inactive”.

With `Cc1ccc2c(c1)C(=O)OC2=O`, the Potency entry was “inactive”. Same read-out and setting: as for `Oc1c(Cl)ccc(Cl)c1Cl`, the entry is “inactive”; as for `Cc1cccc(Nc2ccccc2C(=O)O)c1C`, “inactive”. As for `O=S1(=O)CCCO1`, the Potency entry is “inactive”.

Take `CC(C)[C@@H]1CC[C@@H](C)CC1=O`: the Potency entry was “inactive”. `Nc1ccc(O)c(N)c1`: the Potency result is “inactive”.

As for `CNC[C@H](O)c1ccc(O)c(O)c1`, the Potency entry was “inactive”. On to `O=C1CCc2ccccc2O1`, for which the Potency result is “inactive”. As for `Brc1nc2ccccc2s1`, the Potency result is “inactive”.

`Clc1ccc(Sc2cc(Cl)c(Cl)cc2Cl)cc1`: the Potency result is “inactive”. On the same count and under the same terms, as for `O=C(CCCN1CCC(O)(c2ccc(Cl)cc2)CC1)c1ccc(F)cc1`, the figure is 61.1 µM (active); as for `C=CCCCCCCCCCC`, “inactive”; as for `O=[Se](O)O`, 43.3 µM (active). As for `FC(F)(F)C(Cl)Br` (stereo not given), the Potency result was “inactive”.

`OCCNCCO`: the Potency result was “inactive”. On to `C=C1C[C@H]2[C@@H]3C=C(C)C4=CC(=O)CC[C@]4(C)[C@H]3CC[C@]2(C)[C@@]1(OC(C)=O)C(C)=O`, for which the Potency entry was “inactive”. Turning to `CC(C)(C)c1cccc(C(C)(C)C)c1O`, the “viability change, negative = cytotoxic” value is 5.54% (inactive). On the same count and under the same terms, as for `CCC(=O)O[C@H]1[C@H](O[C@@H]2[C@@H](C)[C@H](O[C@H]3C[C@@](C)(OC)[C@@H](O)[C@H](C)O3)[C@@H](C)C(=O)O[C@H](CC)[C@@](C)(O)[C@H](O)[C@@H](C)C(=O)[C@H](C)C[C@@]2(C)O)O[C@H](C)C[C@@H]1N(C)C`, the figure is -0.97% [at 42.5 µM] (inactive).

As to `O=C(O)c1cc(=O)[nH]c(=O)[nH]1`, the Potency entry was “inactive”.

Take `C[C@]12CC[C@@H]3c4ccc(O)cc4CC[C@H]3[C@@H]1CC[C@H]2O`: the Potency entry is “inactive”. On the same count and under the same terms, as for `CCCCCC1C(=O)CCC1CC(=O)OC` (stereo not given), the entry is “inactive”; as for `IC(I)I`, “inactive”. Consider `COc1ccc(C(=O)c2ccccc2O)c(O)c1`, for which the Potency entry is “inactive”.

As to `CC(=O)[C@@]1(O)CC[C@H]2[C@@H]3C[C@H](C)C4=CC(=O)C=C[C@]4(C)[C@@]3(F)[C@@H](O)C[C@@]21C`, the Potency entry was “inactive”.

Turning to `OC[C@@H](O)[C@@H](O[C@@H]1O[C@H](CO)[C@H](O)[C@H](O)[C@H]1O)[C@H](O)[C@@H](O)CO`, the Potency result was “inactive”.

As to `CCCCCCCCCCC(CO)CCCCCCCC` (stereo not given), the Potency entry was “inactive”. Turning to `c1ccc2cc3ccccc3cc2c1`, the Potency result was “inactive”. With `C[N+](C)(C)CCO`, the Potency result is “inactive”. Same read-out and setting: as for `CCCCCCCCCCCCO`, the entry is “inactive”. Turning to `Nc1cc(Cl)c(N)c(Cl)c1`, the “viability change, negative = cytotoxic” value was 0.258% (inactive).

Regarding `CC1(C)OC(=O)NC1=O`, the Potency result was “inactive”. For `[O-]/[N+](=N\O)c1ccccc1`, the Potency result is “inactive”. In the case of `CN(Cc1cnc2nc(N)nc(N)c2n1)c1ccc(C(=O)N[C@@H](CCC(=O)O)C(=O)O)cc1`, the Potency entry was “inactive”. On the same count and under the same terms, as for `COC(=O)CC(=O)OC`, the entry is “inactive”.
